In PubChem BioAssay:

target: Tumor necrosis factor receptor superfamily member 10B (Homo sapiens) (UniProt O14763); assay: viability loss of caspase-8 NB7 cells with TRAIL – with/without TRAIL, luminescence panel, confirmation (AID 651596); settings: NB7 neuroblastoma + caspase-8, TRAIL sensitization, NB7 Caspase-8, with TRAIL, mean of runs, at 10 µM, stronger effect = higher value
Sequence (O14763 whole entry, looked up): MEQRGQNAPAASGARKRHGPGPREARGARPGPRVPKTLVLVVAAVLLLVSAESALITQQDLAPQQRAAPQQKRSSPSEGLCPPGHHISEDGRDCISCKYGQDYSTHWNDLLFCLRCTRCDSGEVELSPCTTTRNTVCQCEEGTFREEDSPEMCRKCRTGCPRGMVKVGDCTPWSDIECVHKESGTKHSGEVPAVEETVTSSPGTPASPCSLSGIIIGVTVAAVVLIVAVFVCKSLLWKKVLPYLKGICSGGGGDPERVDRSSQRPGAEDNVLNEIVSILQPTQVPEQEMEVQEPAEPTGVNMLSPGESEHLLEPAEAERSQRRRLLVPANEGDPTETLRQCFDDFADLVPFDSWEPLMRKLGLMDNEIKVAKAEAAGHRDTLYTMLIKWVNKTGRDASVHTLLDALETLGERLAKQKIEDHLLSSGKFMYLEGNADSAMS

Row | Structure (SMILES) | activity [%]
1 | COc1ccc(OC)c2sc(N(CCN(C)C)C(=O)/C=C/c3cccs3)nc12 | 95.2
2 | COc1ccc(-c2nc3ccccc3c(=O)[nH]2)cc1 | 73.8
3 | CNc1nnc(-c2ccc(N(C)C)cc2)s1 | 73.4
4 | CN(C)CCCN(C(=O)c1cc2cc([N+](=O)[O-])ccc2s1)c1nc2cc3c(cc2s1)OCCO3 | 92.2
5 | Cc1cccc(NC(=O)CCc2ccc(N3C(N)=NC(N)=NC3(C)C)cc2)c1 | 81.3
6 | COc1ccc(Cn2c(SCc3ccc(C)cc3)nc3cc(OC)c(OC)cc3c2=N)cc1Cl | 99
7 | Nc1nc(N)c2cc(S(=O)(=O)c3ccc4ccccc4c3)ccc2n1 | 64.9
8 | O=C(N/N=C/c1ccc2ncccc2c1)c1ccco1 | 75.7
9 | CCOc1ccc(-n2c(SCC(N)=O)nc3c([nH]c4ccccc43)c2=O)cc1 | 59.4
10 | Cc1cc(C)n2nc(C(=O)Nc3ccc4c(c3)OCCO4)nc2n1 | 45
11 | O=C(NC1=NC2CCCCC2N1)c1ccccc1 (stereo not given) | 62.8
12 | Cc1ccc(/C(N)=N/OC(=O)c2ccc(F)cc2)cc1 | 96.3
13 | O=C1c2ccccc2S(=O)(=O)c2cc(N3CCOCC3)ccc21 | 73.2
14 | C=CCNc1ncnc2c1ncn2C1OC(CO)C(O)C1O (stereo not given) | 46.8
15 | Cc1ccc(C(=O)N/N=C\c2ccc[nH]2)cc1[N+](=O)[O-] | 80.7
16 | CC(OC(=O)c1cc(O)c2ccccc2c1O)C(=O)Nc1ccc(C(N)=O)cc1 (stereo not given) | 49.5
17 | Oc1cccc2ccc(Nc3ccccn3)nc12 | 88.8
18 | CC(C)c1ccc2c(c1)CC[C@H]1[C@](C)(CN)CCC[C@]21C | 33.8
19 | CNC[C@@H](Cc1ccccc1)NC[C@@H](CC1CCCCC1)NCCCc1ccccc1 | 99.3
20 | CC(C)CC(N)c1csc(NC(=O)c2cc(C(C)(C)C)nn2Cc2ccccc2)n1 (stereo not given) | 70

Row | Structure (SMILES) | activity [%]
21 | OC(c1ccccc1)(c1ccccc1)C1CCN(CCCOc2ccc3c(c2)CCCC3)CC1 | 38
22 | O=C(Nc1ccc2c(c1)OCCO2)c1ccc2nccnc2c1 | 53.5
23 | O=C(Nc1cccc(-c2ccc(N3CCCCC3)nn2)c1)C(F)(F)F | 95.2
24 | COc1ccc(/C=C/c2cc(-c3ccc(C)cc3)o[n+]2C)cc1 | 81.8
25 | COc1cc2c(cc1NC(=O)c1cccc([N+](=O)[O-])c1)oc1ccccc12 | -1.55
26 | COc1ccc2c(=O)cc(-c3ccccc3)n(C)c2c1 | 56.4
27 | Cc1nc2cc(NC(=O)N3c4ccccc4CC3C)ccc2n1C (stereo not given) | 71.9
28 | Cc1ccccc1-n1nnnc1Sc1nnnn1-c1ccccc1 | 46.1
29 | O=C(CSC(=S)N1CCCCC1)c1ccccc1 | 50.8
30 | COc1oc(C(=O)NC2CCCCC2)c(-c2ccc(Cl)cc2)c1S(=O)(=O)c1ccccc1 | 97.8
31 | Cc1ccc(C(=O)Nc2ccc3c(c2)OCCO3)c(Cl)c1 | 92.3
32 | CC1=NN(c2nc(N)nc(/C(C#N)=C/c3ccc([N+](=O)[O-])o3)n2)C(C)(C)C1 | 58.1
33 | COc1ccc(CC(N)c2csc(NC(=O)c3cc(C(C)(C)C)nn3Cc3ccccc3)n2)cc1 (stereo not given) | 52.9
34 | COc1ccc2nc(-c3ccccc3)[nH]c2c1 | 57.3
35 | CCOc1ccc(NC(=O)Nc2cccnc2)cc1 | 55.2
36 | O=C(Nc1ccc(N2CCN(C(=O)c3cccs3)CC2)cc1)c1ccc([N+](=O)[O-])o1 | 86.7
37 | CC(=O)c1sc(NC(=O)c2ccc(C(C)(C)C)cc2)nc1C | 30.1
38 | Cc1cccc(-n2ncc3c(NC4CCCCC4)ncnc32)c1 | 66.7
39 | N=c1oc2cc(O)ccc2cc1C(=O)Nc1ccc(Cl)cc1 | 34.3
40 | Cc1cc(/C(N)=N/OC(=O)c2ccccc2Cl)no1 | 63.5
